Experimental findings from PubChem BioAssay (NCATS) are described below.

Records with an inconclusive call do not appear. Activity calls are given as the source filed them. Unless noted, calls come from the whole dose curve; as a rule, active = well fitted curve in the direction sought with a large enough effect; inconclusive = small, poorly fitted or top-dose-only effect, or another doubt; inactive = no such curve, though single readings can be large; an effect the other way counts as inactive or inconclusive.

Assay [1] deals with Glucocorticoid receptor (Homo sapiens) (UniProt P04150). The experiment in a line: GR-GFP Redistribution (AID 450;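 active = compounds whose dose series gives a full or clear partial fitted curve of increased nuclear translocation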; note: potency is the fitted concentration of half-maximal effect). The note with it: U2OS GR-GFP nuclear translocation, laser cytometry, 2 h.
Chain of Glucocorticoid receptor (Homo sapiens) (P04150 whole entry, looked up, the tested form may be a part): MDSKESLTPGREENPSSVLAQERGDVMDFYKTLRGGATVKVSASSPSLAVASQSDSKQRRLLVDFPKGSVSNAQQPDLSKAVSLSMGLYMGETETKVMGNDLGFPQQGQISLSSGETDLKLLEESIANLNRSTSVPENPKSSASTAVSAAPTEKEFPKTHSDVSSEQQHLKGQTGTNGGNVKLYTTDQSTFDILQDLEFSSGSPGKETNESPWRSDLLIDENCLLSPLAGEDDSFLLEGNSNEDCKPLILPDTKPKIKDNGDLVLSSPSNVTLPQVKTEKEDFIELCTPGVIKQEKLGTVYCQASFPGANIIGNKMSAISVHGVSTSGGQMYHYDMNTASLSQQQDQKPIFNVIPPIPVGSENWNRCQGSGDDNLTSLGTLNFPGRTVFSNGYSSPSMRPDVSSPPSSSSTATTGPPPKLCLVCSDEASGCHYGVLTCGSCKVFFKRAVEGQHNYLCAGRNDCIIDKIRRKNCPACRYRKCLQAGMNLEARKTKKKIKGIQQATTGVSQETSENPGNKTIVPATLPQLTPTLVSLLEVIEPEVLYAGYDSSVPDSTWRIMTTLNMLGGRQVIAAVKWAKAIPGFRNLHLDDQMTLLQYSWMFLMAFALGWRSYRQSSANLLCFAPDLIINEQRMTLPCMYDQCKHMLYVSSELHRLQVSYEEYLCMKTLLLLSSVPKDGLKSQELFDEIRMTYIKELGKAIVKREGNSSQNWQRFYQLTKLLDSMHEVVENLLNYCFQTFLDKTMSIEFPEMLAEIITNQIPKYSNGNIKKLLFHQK
Assay [2] shares this target. The experiment in a line: GR-EFC Redistribution (AID 451; calls by dose curve; note: potency is the fitted concentration of half-maximal effect). The note with it: CHO-K1 GR-EFC translocation, beta-gal luminescence, 2 h. An outline of the steps: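 CHO-K1 cells expressing nuclear EA and GR-ED fragments of b-gal; compounds titrated up to 46 uM final, 2 h at 37 C. GR nuclear translocation read as complemented b-gal luminescence after 1 h RT detection.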
The target of assay [3] is Mitogen-activated protein kinase 10 (Mus musculus) (UniProt Q61831). Description: JNK3 AlphaScreen Assay (AID 530; active = well fitted curve in either direction with a large enough effect, not every such curve was filed as active;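 note: kinase came from lysate of stimulated human HepG2 cells; signal reports phosphorylation of biotinylated GST-cJun 1-79 at Ser73 with 10 µM ATP; % is set by controls: 0 for no effect and ±100 for the full control effect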). An outline of the steps:
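Activity was read by AlphaScreen after JNK3-containing HepG2 lysate (cytokine pre-activated) phosphorylated biotinylated GST-cJun with 10 uM ATP at room temperature. Phospho-Ser73 cJun antibody with Protein-A acceptor beads provided detection.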

The nature of assay [4]: qHTS Assay for Lipid Storage Modulators (AID 1519; calls by dose curve; for activity change, negative = inhibition: % is set by controls: 0 for no effect and ±100 for the full control effect). The note with it: Drosophila S3 cells, BODIPY lipid droplet/cell ratio, laser cytometry, cells loaded with oleic acid; for activity change, negative = inhibition: at 57.5 µM (top of the series). An outline of the steps: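 Cells seeded at 5,000 per well were treated with compounds over a concentration series and loaded with oleic acid (400 uM, as added). Lipid droplet fluorescence (488 nm excitation, 500-530 nm channel) was read by laser-scanning cytometry and normalized to 20 uM Triacsin C.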

Assay [5] deals with Ubiquitin carboxyl-terminal hydrolase 1 (Homo sapiens) (UniProt O94782). The experiment in a line: Inhibitors of USP1/UAF1: Pilot qHTS (AID 504865).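 Note: rhodamine fluorescence freed from ubiquitin-rhodamine substrate followed over time; top concentration of the series differs between compounds; % is set by controls: 0 for no effect and ±100 for the full control effect; nearly all actives have a fitted effect of over 35% in size.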 The gist of the method: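 USP1/UAF1 complex at 1 nM preincubated 15 min at room temperature with compound, then Ub-Rho substrate added at 150 nM final. Fluorescence (480/540 nm) read kinetically in 50 mM HEPES pH 7.8, 0.5 mM EDTA, 1 mM TCEP, 0.1 mg/ml BSA, 0.01% Tween-20.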
Chain of Ubiquitin carboxyl-terminal hydrolase 1 (Homo sapiens) (O94782 whole entry, looked up): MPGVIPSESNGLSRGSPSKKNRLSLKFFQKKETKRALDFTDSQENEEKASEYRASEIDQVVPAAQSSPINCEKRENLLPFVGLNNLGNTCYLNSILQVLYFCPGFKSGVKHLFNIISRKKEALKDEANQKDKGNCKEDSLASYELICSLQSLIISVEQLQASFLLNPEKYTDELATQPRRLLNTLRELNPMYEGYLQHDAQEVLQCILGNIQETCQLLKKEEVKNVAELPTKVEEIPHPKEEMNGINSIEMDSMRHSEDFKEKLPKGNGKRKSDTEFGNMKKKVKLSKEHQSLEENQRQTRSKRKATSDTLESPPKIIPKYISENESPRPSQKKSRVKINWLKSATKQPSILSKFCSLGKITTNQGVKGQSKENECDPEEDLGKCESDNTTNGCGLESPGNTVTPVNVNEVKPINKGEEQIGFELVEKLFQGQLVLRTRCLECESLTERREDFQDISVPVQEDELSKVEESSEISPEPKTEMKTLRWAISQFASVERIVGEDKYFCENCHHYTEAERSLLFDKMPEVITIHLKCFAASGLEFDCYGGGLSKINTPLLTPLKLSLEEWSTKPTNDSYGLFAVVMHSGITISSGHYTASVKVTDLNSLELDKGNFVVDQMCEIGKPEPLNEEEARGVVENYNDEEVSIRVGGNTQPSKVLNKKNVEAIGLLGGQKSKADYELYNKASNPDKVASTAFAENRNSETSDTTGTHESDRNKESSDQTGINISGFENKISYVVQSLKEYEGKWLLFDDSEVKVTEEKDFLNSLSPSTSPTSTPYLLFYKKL

In assay [6] the target is DNA dC->dU-editing enzyme APOBEC-3G (Homo sapiens) (UniProt Q9HC16). The experiment in a line: qHTS for inhibitors of Vif-A3G interactions: Validation (AID 588379). Note: 0% is about no effect. An outline of the steps:
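Yellow fluorescence (Ex 488, Em 500-530) of Vif-coexpressing HeLa A3G-eYFP cells, scanned by Acumen cytometer, reports blocked A3G degradation. Cells plated at 700/well overnight at 37 deg C before compound addition, then a further overnight compound incubation at 37 deg C.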

The subject of assay [7] is Zika virus NS2B-NS3 protease. The experiment in a line: Primary screen GU AMC qHTS for Zika virus inhibitors (AID 1347154).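 Note: 0% = no-inhibitor control and -100% = no-enzyme control; nearly all actives have a fitted effect of over 70% in size.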 The gist of the method: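 Unlinked Zika NS2B hydrophilic domain–NS3 protease complex at 25 nM in 10 mM Tris-HCl pH 8.0, 0.01% Tween 20, with an AMC peptide substrate. Fluorescence change (340/450 nm) over 15 min at room temperature, normalized to controls, fitted to 4-parameter Hill.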

The nature of assay [8]: Primary qHTS for small molecule stabilizers of the endoplasmic reticulum resident proteome: Secreted ER Calcium Modulated Protein (SERCaMP) assay (AID 1508630). Note: % is set by controls: 0 for no effect and ±100 for the full control effect. An outline of the steps: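 The SH-SY5Y reporter protocol was run at 3 concentrations up to 38.3 uM (primary) or 11 concentrations (follow-up): 16 h compound, 100 nM thapsigargin for 4 h, then extracellular luciferase luminescence.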
Background: qHTS replaces the single test concentration by a dilution series.

Assay [9] deals with 3',5'-cyclic-AMP phosphodiesterase 4B (Homo sapiens) (UniProt Q07343). Description: qHTS Assay for Inhibitors of PDE-IV (AID 607; active = well fitted activation curve with a large enough effect in the main read-out, with a control signal flat, not every such curve was filed as active; note: % of control where 0% means no effect). An outline of the steps: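 ACTOne HEK293 cells carry a modified cAMP-gated CNG channel and express endogenous PDE4; plated 1000 cells/well, compounds up to 22.9 uM final. Membrane-potential dye fluorescence (ex 535/em 590) was read; parental cells received 10 uM forskolin + 100 uM RO 20-1724.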
Chain of 3',5'-cyclic-AMP phosphodiesterase 4B (Homo sapiens) (Q07343 whole entry, looked up): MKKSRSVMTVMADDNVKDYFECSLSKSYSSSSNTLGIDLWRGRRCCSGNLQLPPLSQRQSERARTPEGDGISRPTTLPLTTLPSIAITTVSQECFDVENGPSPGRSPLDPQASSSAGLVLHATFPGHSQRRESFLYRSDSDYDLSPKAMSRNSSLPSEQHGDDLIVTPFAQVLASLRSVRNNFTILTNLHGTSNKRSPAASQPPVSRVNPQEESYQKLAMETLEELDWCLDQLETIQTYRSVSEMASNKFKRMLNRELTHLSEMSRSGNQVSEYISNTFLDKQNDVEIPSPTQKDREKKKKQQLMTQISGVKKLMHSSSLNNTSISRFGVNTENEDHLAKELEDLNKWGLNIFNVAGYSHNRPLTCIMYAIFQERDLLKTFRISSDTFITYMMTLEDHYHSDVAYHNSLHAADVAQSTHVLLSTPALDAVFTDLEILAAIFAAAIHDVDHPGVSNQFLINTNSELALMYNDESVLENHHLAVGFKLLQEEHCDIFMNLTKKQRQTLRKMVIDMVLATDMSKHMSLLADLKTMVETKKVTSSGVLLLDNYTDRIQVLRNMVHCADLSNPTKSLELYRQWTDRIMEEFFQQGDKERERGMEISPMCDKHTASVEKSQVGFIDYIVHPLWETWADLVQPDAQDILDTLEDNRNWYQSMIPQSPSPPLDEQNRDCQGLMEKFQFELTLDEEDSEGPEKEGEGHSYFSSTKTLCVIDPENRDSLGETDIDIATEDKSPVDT

Assay [10] addresses Cytochrome P450 3A4 (Homo sapiens) (UniProt P08684). Description: qHTS Assay for Activators of Cytochrome P450 3A4 (AID 885). Note: nearly all actives have a fitted effect of over 65% in size. The gist of the method:
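CYP3A4 activity: Luciferin-PPXE O-dealkylation, 25uM substrate, 200mM KPO4, RT throughout. Read-out is luciferase luminescence; higher values reflect activation.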

The target in assay [11] is Cytochrome P450 1A2 (Homo sapiens) (UniProt P05177). The experiment in a line: p450-cyp1a2 (AID 410; calls by dose curve;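 note: -100% = full effect of reference inhibitor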). The gist of the method: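 Luminescent demethylation readout: Luciferin-ME (100uM, equal to Km) turned over by 20nM CYP1A2 for 60 min at room temperature after NADPH regeneration addition, following 10 min compound preincubation. Normalization used 57 uM furafylline as full inhibition.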
Chain of Cytochrome P450 1A2 (Homo sapiens) (P05177 whole entry, looked up): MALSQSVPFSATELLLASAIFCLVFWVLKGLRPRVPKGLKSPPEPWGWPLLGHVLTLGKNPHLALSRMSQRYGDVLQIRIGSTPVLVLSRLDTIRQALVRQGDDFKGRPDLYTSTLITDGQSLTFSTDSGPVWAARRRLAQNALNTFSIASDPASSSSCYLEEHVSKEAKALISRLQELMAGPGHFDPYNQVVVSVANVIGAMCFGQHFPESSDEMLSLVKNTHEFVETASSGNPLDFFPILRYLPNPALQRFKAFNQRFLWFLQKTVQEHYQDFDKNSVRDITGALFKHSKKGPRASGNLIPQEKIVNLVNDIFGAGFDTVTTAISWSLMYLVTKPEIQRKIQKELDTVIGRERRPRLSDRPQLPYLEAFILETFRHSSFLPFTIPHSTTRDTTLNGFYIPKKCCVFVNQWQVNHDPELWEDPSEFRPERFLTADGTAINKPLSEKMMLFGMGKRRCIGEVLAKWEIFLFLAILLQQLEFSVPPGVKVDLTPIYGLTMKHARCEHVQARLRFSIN

Setting [12] is: measured here: cell count channel max response.
Where [13] appears, read: measured here: lipid channel max response.

Chain of DNA dC->dU-editing enzyme APOBEC-3G (Homo sapiens) (Q9HC16 whole entry, looked up): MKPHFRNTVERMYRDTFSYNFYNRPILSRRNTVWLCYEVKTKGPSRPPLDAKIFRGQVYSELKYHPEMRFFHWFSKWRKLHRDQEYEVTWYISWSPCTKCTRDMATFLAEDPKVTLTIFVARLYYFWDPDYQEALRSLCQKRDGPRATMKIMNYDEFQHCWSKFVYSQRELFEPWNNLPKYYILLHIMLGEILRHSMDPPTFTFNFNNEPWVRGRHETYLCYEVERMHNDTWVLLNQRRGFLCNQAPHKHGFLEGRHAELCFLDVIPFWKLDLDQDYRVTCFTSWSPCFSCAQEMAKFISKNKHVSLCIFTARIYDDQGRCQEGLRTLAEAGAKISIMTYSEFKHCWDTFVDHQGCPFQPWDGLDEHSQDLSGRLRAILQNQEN
Chain of Cytochrome P450 3A4 (Homo sapiens) (P08684 whole entry, looked up): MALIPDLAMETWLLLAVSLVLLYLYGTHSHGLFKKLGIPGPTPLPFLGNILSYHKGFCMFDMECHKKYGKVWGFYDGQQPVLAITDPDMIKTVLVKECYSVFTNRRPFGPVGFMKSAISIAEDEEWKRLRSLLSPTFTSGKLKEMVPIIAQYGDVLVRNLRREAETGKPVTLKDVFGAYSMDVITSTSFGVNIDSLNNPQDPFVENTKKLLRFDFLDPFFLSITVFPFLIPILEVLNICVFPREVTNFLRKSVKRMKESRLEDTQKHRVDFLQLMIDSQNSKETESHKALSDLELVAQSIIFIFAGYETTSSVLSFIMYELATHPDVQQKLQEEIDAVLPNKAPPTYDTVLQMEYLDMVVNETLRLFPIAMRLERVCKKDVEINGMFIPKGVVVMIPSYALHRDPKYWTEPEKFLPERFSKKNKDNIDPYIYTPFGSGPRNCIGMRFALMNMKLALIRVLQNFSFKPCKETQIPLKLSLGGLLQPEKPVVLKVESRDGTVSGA

Regarding `C[N+](C)(CCCCCC[N+](C)(C)CCCN1C(=O)c2ccccc2C1=O)CCCN1C(=O)c2ccccc2C1=O`, the Potency in [1] and in [2] was > 46 µM (inactive) each time. Moreover, the Potency entry in assay [3], in [5], in assay [6], in [7] and in assay [8] was “inactive” each time. Besides, the activity change, negative = inhibition in assay [4] is -4.59% (inactive). Besides, the max response in assay [4] (setting [12]) is -18.6%; in assay [4] (setting [13]) it was -20.9%.

With `C[C@H](NC[C@H](O)CP(=O)(O)Cc1ccccc1)c1ccc(Cl)c(Cl)c1`, the Potency in assay [1] and in assay [2] was > 46 µM (inactive) in each case. Further, the Potency entry in [3], in assay [9], in assay [5], in assay [6], in assay [7] and in assay [8] was “inactive” throughout. In [4], the activity change, negative = inhibition is 2.58% (inactive). Further, the max response in assay [4] (setting [12]) was determined as 0.952%; in assay [4] (setting [13]), 5.21%.

As to `C1=C(CN2CCOCC2)COc2c1cccc2OC[C@@H]1CNCCO1`, the Potency in assay [1] and in assay [2] was > 46 µM (inactive) throughout. Further, the Potency entry in [9], in assay [10], in assay [5], in [6], in [7] and in assay [8] was “inactive” in each case. Further, the activity change, negative = inhibition in assay [4] is 0.797% (inactive). Further, the max response in assay [4] (setting [12]) was 5.43%; in [4] (setting [13]), 3.99%.

As for `CCCCCCCCCC(=O)O[C@H](CC(=O)O)C[N+](C)(C)C`, the Potency in assay [1] and in assay [2] was > 46 µM (inactive) each time. Moreover, the Potency entry in [3], in assay [5], in assay [6], in assay [7] and in [8] was “inactive” throughout. Moreover, the activity change, negative = inhibition in [4] is 3.92% (inactive). Besides, the max response was -0.114% in [4] (setting [12]) and -1.87% in assay [4] (setting [13]).

`Cc1ncc2c(c1O)COP(=O)(O)OC2`: the Potency in assay [1] and in [2] was > 46 µM (inactive) throughout. For the same compound, the Potency result in assay [3], in assay [9], in assay [5], in [6], in assay [7] and in assay [8] was “inactive” in each case. Further, the activity change, negative = inhibition in [4] was 0.354% (inactive). In addition, the max response in [4] (setting [12]) is -3.73%; in assay [4] (setting [13]), -4.32%.

Take `N[C@@H](Cn1cc(F)c(=O)[nH]c1=O)C(=O)O`: the Potency in assay [1] and in [2] was > 46 µM (inactive) each time. The Potency result in assay [3], in assay [5], in [6], in [7] and in [8] was “inactive” throughout. For the same compound, the activity change, negative = inhibition in assay [4] is -2.96% (inactive). In addition, the figures for the max response in assay [4] (setting [12]) and in [4] (setting [13]) were 17.5% and 14.7%, respectively.

As for `CN1CCN(CCc2ccc(Cl)c(Cl)c2)CC1`, the Potency in [1] and in assay [2] was > 46 µM (inactive) in each case. Moreover, the Potency entry in [3], in assay [9], in assay [5], in [6], in assay [7] and in assay [8] was “inactive” each time. Moreover, the activity change, negative = inhibition in assay [4] was -0.655% (inactive). For the same compound, the results for the max response in [4] (setting [12]) and in [4] (setting [13]) were -14.6% and -12.9%, respectively.

Consider `CCNC(=O)[C@H]1O[C@H](n2cnc3c(N)nc(NCCc4ccc(CCC(=O)O)cc4)nc32)[C@@H](O)[C@@H]1O`, for which the Potency in assay [1] and in assay [2] was > 46 µM (inactive) throughout. The Potency entry in assay [9], in assay [5], in assay [6], in assay [7] and in assay [8] was “inactive” in each case. Also, the activity change, negative = inhibition in [4] is -4.61% (inactive). Besides, the max response in [4] (setting [12]) is -14.7%; in assay [4] (setting [13]), -19.8%.

In the case of `COc1ccc2c(c1)CCC1[C@@H]2CCC2(C)[C@@H](NCCCCCCN3C(=O)C=CC3=O)CC[C@@H]12` (stereo not given in full), the Potency result in assay [11], in [3], in assay [9], in assay [6], in assay [7] and in assay [8] was “inactive” throughout. Moreover, the Potency in assay [1] and in [2] was > 46 µM (inactive) in each case. The activity change, negative = inhibition in assay [4] is -5.78% (inactive). The max response in assay [4] (setting [12]) was 16.2%; in assay [4] (setting [13]), 8.52%.
